Consider 34 targets from the supplement of paper PMC10849652.

About 7,900 targets were measured; listed, in parts, are those with a hit and a random draw of the rest. About 0.6% of all pairs of compound and target were hits. A number with no mark means an inactive call.

UniProt O60888, sequence (O60888 whole entry, looked up): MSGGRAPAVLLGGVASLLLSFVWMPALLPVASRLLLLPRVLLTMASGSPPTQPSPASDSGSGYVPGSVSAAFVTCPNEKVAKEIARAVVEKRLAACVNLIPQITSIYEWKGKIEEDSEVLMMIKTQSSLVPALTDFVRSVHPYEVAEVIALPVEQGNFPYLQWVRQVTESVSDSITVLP
UniProt Q9H773, sequence (Q9H773 whole entry, looked up): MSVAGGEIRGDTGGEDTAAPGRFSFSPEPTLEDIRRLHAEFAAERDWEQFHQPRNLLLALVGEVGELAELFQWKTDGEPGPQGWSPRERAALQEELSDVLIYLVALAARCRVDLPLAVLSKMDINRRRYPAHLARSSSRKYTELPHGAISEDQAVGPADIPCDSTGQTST
UniProt O60231, sequence (O60231 whole entry, looked up): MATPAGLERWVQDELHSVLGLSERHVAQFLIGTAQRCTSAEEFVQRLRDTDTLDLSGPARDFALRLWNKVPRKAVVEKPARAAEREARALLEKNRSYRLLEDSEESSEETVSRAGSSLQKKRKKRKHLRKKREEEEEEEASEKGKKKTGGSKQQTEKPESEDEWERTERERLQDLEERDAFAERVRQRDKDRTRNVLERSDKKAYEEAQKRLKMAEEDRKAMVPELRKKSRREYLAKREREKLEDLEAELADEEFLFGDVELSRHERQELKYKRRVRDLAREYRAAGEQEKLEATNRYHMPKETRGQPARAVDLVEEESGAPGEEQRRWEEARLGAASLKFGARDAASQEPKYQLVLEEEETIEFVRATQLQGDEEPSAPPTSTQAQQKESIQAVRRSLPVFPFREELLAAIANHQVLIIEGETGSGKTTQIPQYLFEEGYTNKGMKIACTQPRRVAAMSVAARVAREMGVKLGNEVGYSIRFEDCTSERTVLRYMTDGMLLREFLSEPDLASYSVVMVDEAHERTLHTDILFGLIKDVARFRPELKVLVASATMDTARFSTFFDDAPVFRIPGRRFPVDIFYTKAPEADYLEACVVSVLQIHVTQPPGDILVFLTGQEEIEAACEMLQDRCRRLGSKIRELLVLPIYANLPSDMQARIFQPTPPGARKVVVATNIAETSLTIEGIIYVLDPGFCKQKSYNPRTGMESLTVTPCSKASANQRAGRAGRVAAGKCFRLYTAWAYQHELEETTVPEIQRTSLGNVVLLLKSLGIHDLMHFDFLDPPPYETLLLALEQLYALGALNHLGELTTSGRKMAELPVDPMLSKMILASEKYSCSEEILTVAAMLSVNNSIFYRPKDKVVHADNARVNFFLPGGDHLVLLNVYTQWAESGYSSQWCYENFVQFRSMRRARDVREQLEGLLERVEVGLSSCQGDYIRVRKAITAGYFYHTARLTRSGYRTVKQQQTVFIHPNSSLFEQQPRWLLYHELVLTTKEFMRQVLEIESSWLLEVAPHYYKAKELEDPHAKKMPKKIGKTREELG
UniProt Q9HBU6, sequence (Q9HBU6 whole entry, looked up): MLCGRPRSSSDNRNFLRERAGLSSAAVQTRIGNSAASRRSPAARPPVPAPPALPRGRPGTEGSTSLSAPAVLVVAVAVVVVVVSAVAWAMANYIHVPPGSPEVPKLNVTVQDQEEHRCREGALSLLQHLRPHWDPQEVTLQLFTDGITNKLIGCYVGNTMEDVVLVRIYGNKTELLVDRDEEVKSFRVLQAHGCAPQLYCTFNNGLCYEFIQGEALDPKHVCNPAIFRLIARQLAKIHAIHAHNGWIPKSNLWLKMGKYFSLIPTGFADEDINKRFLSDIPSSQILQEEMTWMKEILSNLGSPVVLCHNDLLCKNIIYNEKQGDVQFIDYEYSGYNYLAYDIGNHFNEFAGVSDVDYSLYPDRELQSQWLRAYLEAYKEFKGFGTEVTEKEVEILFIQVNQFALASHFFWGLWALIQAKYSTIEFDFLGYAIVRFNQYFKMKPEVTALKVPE
UniProt P39656, sequence (P39656 whole entry, looked up): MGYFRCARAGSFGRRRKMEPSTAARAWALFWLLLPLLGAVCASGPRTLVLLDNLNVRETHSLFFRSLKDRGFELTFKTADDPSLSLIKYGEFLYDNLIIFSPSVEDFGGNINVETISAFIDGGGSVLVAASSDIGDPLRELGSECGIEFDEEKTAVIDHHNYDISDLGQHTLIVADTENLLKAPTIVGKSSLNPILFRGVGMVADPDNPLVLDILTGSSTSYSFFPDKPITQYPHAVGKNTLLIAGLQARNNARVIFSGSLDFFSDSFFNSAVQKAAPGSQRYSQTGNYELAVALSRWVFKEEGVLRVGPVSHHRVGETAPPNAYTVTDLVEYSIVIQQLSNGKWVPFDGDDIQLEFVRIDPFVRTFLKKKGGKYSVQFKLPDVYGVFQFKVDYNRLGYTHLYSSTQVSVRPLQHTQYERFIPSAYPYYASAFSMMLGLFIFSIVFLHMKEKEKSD
UniProt Q99615, sequence (Q99615 whole entry, looked up): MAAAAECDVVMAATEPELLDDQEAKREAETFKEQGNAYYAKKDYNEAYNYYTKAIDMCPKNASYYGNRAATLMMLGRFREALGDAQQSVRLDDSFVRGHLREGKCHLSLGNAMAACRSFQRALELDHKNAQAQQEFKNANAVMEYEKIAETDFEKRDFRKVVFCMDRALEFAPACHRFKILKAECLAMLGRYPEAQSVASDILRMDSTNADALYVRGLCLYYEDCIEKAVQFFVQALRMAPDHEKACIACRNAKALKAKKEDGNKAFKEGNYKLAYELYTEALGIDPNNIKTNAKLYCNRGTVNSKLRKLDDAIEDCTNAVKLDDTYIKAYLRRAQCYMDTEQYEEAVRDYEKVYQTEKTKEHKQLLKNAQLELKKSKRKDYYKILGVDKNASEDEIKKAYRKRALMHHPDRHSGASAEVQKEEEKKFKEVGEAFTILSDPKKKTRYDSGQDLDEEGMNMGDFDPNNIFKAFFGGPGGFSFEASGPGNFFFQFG
UniProt Q14320, sequence (Q14320 whole entry, looked up): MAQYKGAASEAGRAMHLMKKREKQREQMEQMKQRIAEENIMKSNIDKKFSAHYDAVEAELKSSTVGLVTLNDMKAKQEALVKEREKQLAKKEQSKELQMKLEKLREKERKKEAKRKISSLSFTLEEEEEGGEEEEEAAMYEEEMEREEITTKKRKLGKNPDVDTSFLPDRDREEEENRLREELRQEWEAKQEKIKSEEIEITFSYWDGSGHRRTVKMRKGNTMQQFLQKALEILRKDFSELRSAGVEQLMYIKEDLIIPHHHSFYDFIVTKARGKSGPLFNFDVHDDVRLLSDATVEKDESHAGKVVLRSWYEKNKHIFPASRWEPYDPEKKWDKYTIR
UniProt Q9NQZ7, sequence (Q9NQZ7 whole entry, looked up): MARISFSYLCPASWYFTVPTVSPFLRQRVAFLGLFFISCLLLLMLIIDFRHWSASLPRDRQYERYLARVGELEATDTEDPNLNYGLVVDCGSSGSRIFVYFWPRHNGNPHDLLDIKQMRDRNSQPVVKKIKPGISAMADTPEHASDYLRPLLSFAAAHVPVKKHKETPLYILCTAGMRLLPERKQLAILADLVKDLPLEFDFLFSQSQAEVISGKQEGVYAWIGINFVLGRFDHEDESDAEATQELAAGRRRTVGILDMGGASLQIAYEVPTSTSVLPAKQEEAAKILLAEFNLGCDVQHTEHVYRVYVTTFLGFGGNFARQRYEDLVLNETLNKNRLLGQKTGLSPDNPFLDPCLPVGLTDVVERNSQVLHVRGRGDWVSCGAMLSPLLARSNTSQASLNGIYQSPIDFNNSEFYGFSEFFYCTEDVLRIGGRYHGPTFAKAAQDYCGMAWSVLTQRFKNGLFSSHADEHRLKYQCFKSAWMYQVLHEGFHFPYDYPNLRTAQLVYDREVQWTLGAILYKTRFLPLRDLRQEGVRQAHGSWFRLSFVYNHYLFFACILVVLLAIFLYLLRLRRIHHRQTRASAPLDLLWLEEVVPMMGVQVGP
UniProt O60911, sequence (O60911 whole entry, looked up): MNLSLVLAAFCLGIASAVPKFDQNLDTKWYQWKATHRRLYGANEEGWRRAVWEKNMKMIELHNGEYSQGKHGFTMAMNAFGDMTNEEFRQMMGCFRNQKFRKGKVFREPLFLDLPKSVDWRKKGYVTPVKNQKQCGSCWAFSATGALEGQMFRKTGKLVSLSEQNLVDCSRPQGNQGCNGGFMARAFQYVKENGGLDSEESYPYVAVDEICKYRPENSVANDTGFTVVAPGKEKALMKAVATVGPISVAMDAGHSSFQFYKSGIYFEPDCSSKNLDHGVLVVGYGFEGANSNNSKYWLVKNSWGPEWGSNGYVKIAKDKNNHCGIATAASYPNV
UniProt O94905, sequence (O94905 whole entry, looked up): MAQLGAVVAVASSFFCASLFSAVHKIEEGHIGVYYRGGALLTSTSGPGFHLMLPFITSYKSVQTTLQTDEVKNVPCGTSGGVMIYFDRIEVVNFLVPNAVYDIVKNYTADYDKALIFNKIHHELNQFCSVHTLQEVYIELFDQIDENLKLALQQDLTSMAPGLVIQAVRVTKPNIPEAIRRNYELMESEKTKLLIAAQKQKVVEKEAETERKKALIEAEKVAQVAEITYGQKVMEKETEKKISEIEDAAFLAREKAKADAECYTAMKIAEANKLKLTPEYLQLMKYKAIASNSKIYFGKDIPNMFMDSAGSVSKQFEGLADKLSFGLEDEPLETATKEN
UniProt P11182, sequence (P11182 whole entry, looked up): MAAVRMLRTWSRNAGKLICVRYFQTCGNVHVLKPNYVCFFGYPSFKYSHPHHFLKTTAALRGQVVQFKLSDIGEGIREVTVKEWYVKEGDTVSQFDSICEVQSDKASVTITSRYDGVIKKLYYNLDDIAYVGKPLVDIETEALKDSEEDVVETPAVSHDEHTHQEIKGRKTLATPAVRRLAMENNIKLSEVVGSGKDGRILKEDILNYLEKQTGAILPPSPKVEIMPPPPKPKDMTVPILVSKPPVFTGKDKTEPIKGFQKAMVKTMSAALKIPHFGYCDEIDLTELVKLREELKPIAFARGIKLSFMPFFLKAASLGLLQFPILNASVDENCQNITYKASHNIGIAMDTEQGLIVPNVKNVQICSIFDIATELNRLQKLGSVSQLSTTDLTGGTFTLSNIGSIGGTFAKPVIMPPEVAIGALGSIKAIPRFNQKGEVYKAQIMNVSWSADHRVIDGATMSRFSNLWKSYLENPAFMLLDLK

Compound in this assay: c1cn2cc(-c3ccc4cn[nH]c4c3)nc(Nc3ccc(N4CCOCC4)cc3)c2n1 [entospletinib]
As to the kind of experiment: log2 fold change, soluble protein after heating vs DMSO (PISA); higher = thermal stabilisation; K562 cells, 10 uM, 30 min; active = over 0.2 and 3.5 SD of the protein, either way, in both replicates (recomputed). An outline of the steps:
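Aliquots of K562 cells (2×10^6 cells/mL) treated with 10 μM compound for 30 min were heated for 3 min over 48°C-58°C. After pooling and extraction in PBS with 0.5% NP-40 at 4°C, soluble protein from a 21,000xg, 90 min spin was quantified by TMTpro 16plex LC-MS/MS with channel sums equalised. Thermal stability is expressed against control samples, from duplicates, as a log2 fold change.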
DTNBP1 (UniProt Q96EV8): the log2 fold change is 0.004.

Regarding CYP51A1 (UniProt Q16850), the log2 fold change is 0.093.

In the case of ELOVL5 isoform 2 (UniProt Q9NYP7), the log2 fold change is 0.063.

For DNAH11 (UniProt Q96DT5), the log2 fold change is 0.115.

With CWC27 (UniProt Q6UX04), the log2 fold change was -0.019.

DHX16 (UniProt O60231): the log2 fold change was 0.01.

Turning to ENTPD7 (UniProt Q9NQZ7), the log2 fold change was 0.096.

As for DMAC1 (UniProt Q96GE9), the log2 fold change was 0.073.

Take EDC3 (UniProt Q96F86): the log2 fold change was -0.068.

With EDRF1 (UniProt Q3B7T1), the log2 fold change was -0.036.

As to DDOST (UniProt P39656), the log2 fold change was -0.014.

With DHRS3 (UniProt O75911), the log2 fold change was -0.041.

Turning to DEGS1 (UniProt O15121), the log2 fold change is -0.03.

For CTSL (UniProt P07711), the log2 fold change is 0.091.

Consider CUX1 isoform 2 (UniProt Q13948), for which the log2 fold change was -0.019.

As for DHRS13 (UniProt Q6UX07), the log2 fold change was -0.111.

For the target EXOC6 (UniProt Q8TAG9), the log2 fold change was 0.014.

With EIF2S3 (UniProt P41091), the log2 fold change is -0.051.

With FAM3A (UniProt P98173), the log2 fold change is 0.023.

Take CYP24A1 (UniProt Q07973): the log2 fold change is 0.019.

For the target DBT (UniProt P11182), the log2 fold change is 0.025.

Take FAM50A (UniProt Q14320): the log2 fold change was -0.006.

CTSV (UniProt O60911): the log2 fold change was 0.013.

Consider DNAAF2 (UniProt Q9NVR5), for which the log2 fold change was 0.051.

Take DNAJC7 (UniProt Q99615): the log2 fold change was -0.034.

With DAG1 (UniProt Q14118), the log2 fold change is 0.003.

As to DCTPP1 (UniProt Q9H773), the log2 fold change was -0.008.

Turning to DLD (UniProt P09622), the log2 fold change was 0.051.

DFFB (UniProt O76075): the log2 fold change is -0.024.

As for ERLIN2 (UniProt O94905), the log2 fold change is -0.062.

For the target ECH1 (UniProt Q13011), the log2 fold change was 0.024.

Regarding FAM117B (UniProt Q6P1L5), the log2 fold change is 0.009.

Take CUTA isoform 2 (UniProt O60888): the log2 fold change was -0.027.

Consider ETNK1 (UniProt Q9HBU6), for which the log2 fold change is -0.008.
